The other results are listed elsewhere or left out. The true hit rate is not given.
Target: furin, P09958
Experiment: furin cleavage Z-score vs untreated control; higher = more cleavage, active = 3.5 or more, inactive = 1 or less, 8 variable residues between constant flanks
How it was run: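 Magnetic beads held 8-mer peptides by the N-terminus, each fused to a cDNA oligonucleotide, and purified furin was added for 7.5, 15 or 30 min. Released DNA was sequenced after PCR adapter tagging. The cleavage Z-score is the log count relative to furin-free reactions, lowess-adjusted and divided by median absolute deviation.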
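Also: purified furin at 1:10 enzyme:substrate in 50 mM HEPES pH 7.5.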

furin, P09958, sequence (P09958 whole entry): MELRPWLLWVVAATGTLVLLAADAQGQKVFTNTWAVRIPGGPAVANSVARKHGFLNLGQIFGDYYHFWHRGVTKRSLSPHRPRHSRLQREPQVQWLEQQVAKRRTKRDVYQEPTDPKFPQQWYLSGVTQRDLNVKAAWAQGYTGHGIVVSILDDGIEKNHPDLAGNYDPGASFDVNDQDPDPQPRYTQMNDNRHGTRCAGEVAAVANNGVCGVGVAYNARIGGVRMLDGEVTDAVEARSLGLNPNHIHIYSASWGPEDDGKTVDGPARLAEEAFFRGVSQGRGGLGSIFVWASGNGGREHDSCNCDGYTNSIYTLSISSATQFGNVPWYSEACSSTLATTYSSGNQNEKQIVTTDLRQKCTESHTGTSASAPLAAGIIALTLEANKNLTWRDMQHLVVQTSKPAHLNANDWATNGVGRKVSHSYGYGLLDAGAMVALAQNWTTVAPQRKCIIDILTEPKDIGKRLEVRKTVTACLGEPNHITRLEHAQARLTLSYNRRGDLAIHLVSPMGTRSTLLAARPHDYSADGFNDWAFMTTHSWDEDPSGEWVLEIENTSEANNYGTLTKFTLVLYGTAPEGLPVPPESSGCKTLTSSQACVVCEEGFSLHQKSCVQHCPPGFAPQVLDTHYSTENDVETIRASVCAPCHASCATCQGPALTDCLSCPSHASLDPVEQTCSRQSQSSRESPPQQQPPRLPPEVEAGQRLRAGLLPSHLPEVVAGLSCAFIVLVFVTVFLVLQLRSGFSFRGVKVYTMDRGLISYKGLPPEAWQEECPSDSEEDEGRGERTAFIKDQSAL

Row | Sequence | furin cleavage Z-score (7.5 min) | furin cleavage Z-score (15 min) | furin cleavage Z-score (30 min)
1 | CAEAEVPCHRAGNASASA [HC2443] | 1.31 | 1.69 | -0.0334 (inactive)
2 | CAPLEVVTSTAGNASASA [HC2279] | 0.247 (inactive) | 0.62 (inactive) | 0.87 (inactive)
3 | CAKPAIIPDRAGNASASA [HC1006] | -0.622 (inactive) | 0.0184 (inactive) | -0.00549 (inactive)
4 | CAGAVQNEITAGNASASA [HC975] | -1.74 (inactive) | -0.537 (inactive) | -1.39 (inactive)
5 | CAGCPPDSDAAGNASASA [HC1348] | 0.143 (inactive) | -0.261 (inactive) | -1.34 (inactive)
6 | CARQRRHPELAGNASASA [FS-2763] | 2.08 | 1.42 | 4.23 (active)
7 | CARQRRSHVLAGNASASA [FS-2766] | 2.3 | 4.17 (active) | 4.75 (active)
8 | CARQRRSSGHAGNASASA [FS-3164] | 6.61 (active) | 6.83 (active) | 6.04 (active)
9 | CARQRRPWEPAGNASASA [FS-2366] | -0.356 (inactive) | -0.595 (inactive) | -1.76 (inactive)
10 | CARQRRVAGLAGNASASA [FS-2767] | -1.21 (inactive) | -0.684 (inactive) | 1.04
11 | CASRSLTPCTAGNASASA [HC719] | -0.572 (inactive) | -2.71 (inactive) | 0.443 (inactive)
12 | CANYATGNLPAGNASASA [HC242] | -0.747 (inactive) | 0.727 (inactive) | -1.07 (inactive)
13 | CAKRRRGRKSAGNASASA [FS-679] | 0.804 (inactive) | 2.45 | 1.45
14 | CAFRRRGRRSAGNASASA [FS-1325] | 7.29 (active) | 7.04 (active) | 5.71 (active)
15 | CAYHFRGRRSAGNASASA [FS-1438] | 8.22 (active) | 8.64 (active) | 7.23 (active)
16 | CACVVIVGRVAGNASASA [HC1000] | 0.746 (inactive) | -1.22 (inactive) | 1.75
17 | CARMKRIFYRAGNASASA [FS-3162] | 0.804 (inactive) | 2.26 | -0.0374 (inactive)
18 | CARMKRAGRVAGNASASA [FS-1751] | 5.19 (active) | 5.19 (active) | 5.87 (active)
19 | CAEVVRSTWVAGNASASA [HC130] | -1.7 (inactive) | -0.333 (inactive) | -1.26 (inactive)
20 | CAVKKRKGRVAGNASASA [FS-922] | 3.3 | 4.91 (active) | 6.5 (active)
21 | CALVNLLPAIAGNASASA [HC1100] | 1.21 | 0.684 (inactive) | 0.808 (inactive)
22 | CARNLGKVIDAGNASASA [HC219] | -0.809 (inactive) | 0.0222 (inactive) | -1.18 (inactive)

Row | Sequence | furin cleavage Z-score (7.5 min) | furin cleavage Z-score (15 min) | furin cleavage Z-score (30 min)
23 | CATQGCNCSIAGNASASA [HC311] | -0.897 (inactive) | -0.922 (inactive) | -0.937 (inactive)
24 | CAGDGRSYRGAGNASASA [FS-529] | -0.56 (inactive) | -0.653 (inactive) | -0.179 (inactive)
25 | CAVMGRMKREAGNASASA [FS-892] | 13 (active) | 13.9 (active) | 9.25 (active)
26 | CARKRRAKREAGNASASA [FS-1650] | 13 (active) | 13.6 (active) | 9.6 (active)
27 | CAGKGRKYREAGNASASA [FS-125] | 8.32 (active) | 9.76 (active) | 7.89 (active)
28 | CARPRRMKREAGNASASA [FS-710] | 12.1 (active) | 12.6 (active) | 8.41 (active)
29 | CARMDRVKKEAGNASASA [FS-953] | 0.785 (inactive) | 2.5 | 3.22
30 | CARPRRTKKTAGNASASA [DV3] | 0.136 (inactive) | 1.59 | 1.15
31 | CAEVVTSYWVAGNASASA [HC2209] | -1.41 (inactive) | -1.3 (inactive) | -1.27 (inactive)
32 | CADLVGWPAPAGNASASA [HC714] | -0.648 (inactive) | -0.464 (inactive) | -1.65 (inactive)
33 | CAYHVTNDCPAGNASASA [HC261] | -0.934 (inactive) | -0.574 (inactive) | -0.88 (inactive)
34 | CAKKWRMKREAGNASASA [FS-809] | 12.2 (active) | 12.8 (active) | 10.8 (active)
35 | CANHLTPLRDAGNASASA [HC636] | -0.625 (inactive) | -0.983 (inactive) | -0.425 (inactive)
36 | CASWLRDIWDAGNASASA [HC1148] | -1.29 (inactive) | -0.331 (inactive) | 0.22 (inactive)
37 | CAAFGRRRRDAGNASASA [FS-639] | 6.8 (active) | 6.94 (active) | 5.25 (active)
38 | CAGQPRRSRDAGNASASA [FS-430] | 8.53 (active) | 9.91 (active) | 6.63 (active)
39 | CAASCRPLTDAGNASASA [HC389] | -0.403 (inactive) | -0.436 (inactive) | 0.514 (inactive)
40 | CAGRLRPLRDAGNASASA [FS-164] | 6.08 (active) | 7.11 (active) | 5.86 (active)
41 | CALQGRSSRDAGNASASA [FS-357] | 0.94 (inactive) | 1.14 | 2.12
42 | CAPPPRRTRDAGNASASA [FS-840] | 7.22 (active) | 7.26 (active) | 5.47 (active)
43 | CAPWQRVDRDAGNASASA [FS-843] | -0.541 (inactive) | 0.153 (inactive) | -0.511 (inactive)
